TCR activator: activators of T cell receptors | Potency, µM (doses to about 9.22 µM), inactives show top-dose activation of IL-2 secretion, most hits filed as activators | primary human leukocytes, anti-CD3, IL-2 HTRF, 48 h | 330,000 tested, under 10 active | AID 504894; further: % of control where 0% means no effect
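Primary human leukocytes receive a-CD3 beads and test compound and are incubated 48 hr. Secreted IL-2 is then assayed by HTRF, measuring 665nm acceptor emission after 320nm excitation of the europium donor.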
AT treatment: candidate therapy for ataxia-telangiectasia; Potency, µM (highest dose often 57.5 µM), for inactives: top-dose activation, hits mostly activators; 0.19% of 320,000 active; AID 485349; F2112 A-T fibroblasts, KAP-1 phosphorylation AlphaLISA; neocarzinostatin DNA damage 30 min before lysis; further: potency means the concentration at half of the fitted maximal effect; % of control where 0% means no effect; nearly all actives have a fitted effect of over 45% in size
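ATM-like activity read as KAP-1 phosphorylation via AlphaLISA donor/acceptor antibody pairs after lysis and 6 hr at 25C. Cells were ATM-null patient fibroblasts (F2112, hTERT), dosed 60 min, then exposed to the DSB inducer NCS for 30 min.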
IL-2 act: activators of IL-2; AID 652025; IL-2 activation reporter assay, cell-based qHTS; stimulated with anti-CD3/CD4/CD28 beads; in transgenic mouse T cells; 0.065% of 360,000 active; activation, % (series mostly up to about 46 µM); in the data active means activation above about 50%; inconclusive means mostly about 30% to 49%; further: 0% is about no effect
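Using fluorescent plate cytometry, EGFP and DsRed are detected in transgenic mouse T cells stimulated 18 h at 37 degrees C with antibody-coated beads after 60 min compound pretreatment.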
a7 integrin act: integrin-mediated muscular dystrophy alleviation activation | 0.064% of 350,000 active | alpha7betagal myoblasts, beta-gal FDG fluorescence, 48 h | Potency, µM (series often up to 38.3 µM), inactives show at the top dose activation, actives largely listed as activators;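 further: potency means the concentration at half of the fitted maximal effect; 100% = response of the positive control SU9516; nearly all actives have a fitted effect of over 60% in size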
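Alpha7betagal+/- myoblasts (passage 13) were plated 16-24 hr, then exposed to compounds (1:260 dilution of DMSO stock) for 48 hours at 37C. After MPER lysis, β-galactosidase reporter activity was read as FDG fluorescence (ex 480/em 540) after 30 minutes.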
Tb PFK inh-1: T. brucei PFK enzyme inhibition; O15648; T. brucei PFK, ADP-Glo luminescence; Potency, µM (series often up to 57.5 µM), for inactives: at the top dose activity, negative = inhibition, usual class: inhibitors; 0.17% of 330,000 active; AID 485367;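 further: potency means the concentration at half of the fitted maximal effect; 0% = uninhibited 1x PFK enzyme wells and -100% = no-enzyme wells; nearly all actives have a fitted effect of over 60% in size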
Target sequence (O15648 whole entry, looked up): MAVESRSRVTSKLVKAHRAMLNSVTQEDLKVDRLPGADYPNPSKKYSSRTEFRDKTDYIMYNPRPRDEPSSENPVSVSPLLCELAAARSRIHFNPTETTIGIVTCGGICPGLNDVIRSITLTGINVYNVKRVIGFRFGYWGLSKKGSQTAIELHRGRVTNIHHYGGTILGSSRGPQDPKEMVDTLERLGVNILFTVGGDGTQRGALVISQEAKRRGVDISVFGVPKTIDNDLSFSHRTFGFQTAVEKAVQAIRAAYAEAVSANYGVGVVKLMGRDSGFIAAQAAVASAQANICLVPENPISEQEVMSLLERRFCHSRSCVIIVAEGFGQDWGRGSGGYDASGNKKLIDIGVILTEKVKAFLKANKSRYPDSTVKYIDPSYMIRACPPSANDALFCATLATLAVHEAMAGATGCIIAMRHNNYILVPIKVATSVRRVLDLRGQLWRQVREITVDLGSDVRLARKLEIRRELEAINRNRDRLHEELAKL
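ADP-Glo luminescence quantified ADP after 45 min at room temperature, with 1.25 nM T. brucei PFK, 0.1 mM ATP and 0.5 mM fructose-6-phosphate in pH 8.0 TEA buffer. qHTS titrations up to 57 µM; curves classified by quality.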
PKM2 activator: increases activity of human pyruvate kinase M2; Potency, µM (doses to about 57.5 µM), without a hit: at the highest dose activation, hits mostly activators; purified PKM2, Kinase-Glo ATP luminescence, activation; response scale: 0% is enzyme alone, no compound; AID 1631; P14618; 0.34% of 260,000 active; further: potency means the concentration at half of the fitted maximal effect; on the % scale 0 is the no-effect control and ±100 the full control effect; nearly all actives have a fitted effect of over 55% in size
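hPK-M2, >95% pure; 0.1 mM ADP / 0.5 mM PEP final; imidazole pH7.2 buffer w/ 7 mM MgCl2, 50 mM KCl; 1 h RT; Kinase-Glo lum. Intermediate enzyme activity for dual inhibitor/activator qHTS.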
Tb PFK KinaseGlo: inhibits T. brucei PFK measured by ATP depletion; 47% of 1,100 active; Tb PFK enzyme, ATP depletion, Kinase-Glo Plus luminescence; Potency, µM (titrated, usually from 57.5 µM), for inactives: at the top dose inhibition; shares compounds with Tb PFK inh-1; calls by dose curve; further: potency means the concentration at half of the fitted maximal effect; nearly all actives have a fitted effect of over 60% in size
Tb PFK inh-2: validation of T. brucei phosphofructokinase inhibitors; shares compounds with Tb PFK inh-1; purified T. brucei PFK, ADP-Glo luminescence, 45 min; Potency, µM (doses to about 57.5 µM), for the others: at the top dose activity change, negative = inhibition, usual class: inhibitors; 41% of 1,100 active;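 further: potency means the concentration at half of the fitted maximal effect; plate controls were full PFK enzyme control for no effect and no enzyme control for full effect; nearly all actives have a fitted effect of over 60% in size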
The depositor's hits bear a star; ! = not confirmed by another sample. The list is not random: actives were taken first. Their share in the collection is about 0.69%. Unless noted, the call rests on the fitted dose curve; in most records, active means well fitted curve in the direction sought with a large enough effect; inconclusive means small, poorly fitted or top-dose-only effect, or another doubt; inactive means no such curve, though single readings can be large; an effect the other way counts as inactive or inconclusive.

COC(=O)c1ccc(-c2noc(CN(C)CCC3CCCCO3)n2)cc1 (stereo unspecified) was read as TCR activator -19.9%, AT treatment -3.3%, IL-2 act -0.1, a7 integrin act 5.4%, Tb PFK inh-1 inconclusive, PKM2 activator 0.199µM*, Tb PFK KinaseGlo 3.5% and Tb PFK inh-2 inconclusive.
`COc1ccc(CC2NCC(O)C2OC(C)=O)cc1` (stereo unspecified) gave TCR activator 3.0%, IL-2 act -4.1 and a7 integrin act -65.7%.
`O=C1C=C(NCc2ccc(Cl)cc2Cl)C2(CCCCC2)O1` gave TCR activator -3.9%, AT treatment 0.1%, IL-2 act -1.9, a7 integrin act 16.3%, Tb PFK inh-1 10.7µM*, PKM2 activator 4.4%, Tb PFK KinaseGlo 5.36µM* and Tb PFK inh-2 16.9µM*.
Screening CC(=O)/C=C/c1ccccc1 returned TCR activator 1.1%, AT treatment -5.2%, IL-2 act -2.4, a7 integrin act 12.6% and Tb PFK inh-1 -4.4%.
`CC(/C=C\c1cccnc1)=C/C(=O)O` gave TCR activator 3.1%, AT treatment 7.9%, IL-2 act -0.3, a7 integrin act 3.7%, Tb PFK inh-1 15.1µM*!, PKM2 activator 14.0%, Tb PFK KinaseGlo inconclusive and Tb PFK inh-2 26.9µM*.
Screening CSc1ccc(NC(=O)Nc2ccc(C(=O)NCC(=O)O)cc2)cc1 returned TCR activator 5.3%, AT treatment -7.4%, IL-2 act -0.2, a7 integrin act -6.5%, Tb PFK inh-1 13.5µM*, PKM2 activator 18.0%, Tb PFK KinaseGlo 8.49µM* and Tb PFK inh-2 inconclusive.
COc1ccc(CNC(=O)N2CCN(c3cccc(Cl)c3)CC2)cc1OC was read as TCR activator -7.1%, AT treatment 0.5%, IL-2 act -0.3, a7 integrin act 6.9%, Tb PFK inh-1 26.9µM*, PKM2 activator -0.1%, Tb PFK KinaseGlo 12µM* and Tb PFK inh-2 23.9µM*.
`COc1ccc(CC(=O)N2CCN(C)CC2)cc1OC` gave TCR activator 0.3%, AT treatment 0.4%, IL-2 act -0.1, a7 integrin act 5.2%, Tb PFK inh-1 -2.1% and PKM2 activator -5.1%.
For O=C(OCc1cccc([N+](=O)[O-])c1)c1ccc[nH]c1=O the results were TCR activator -0.4%, AT treatment 1.3%, IL-2 act 1.2, a7 integrin act 5.2%, Tb PFK inh-1 7.57µM*, PKM2 activator -0.9%, Tb PFK KinaseGlo 8.49µM* and Tb PFK inh-2 6.75µM*.
O=C(Nc1ccc(Cl)c(Cl)c1)N1CCSC1c1ccco1 (stereo unspecified) was read as TCR activator 0.8%, AT treatment -4.8%, IL-2 act 1.3, a7 integrin act -45.2%, Tb PFK inh-1 13.5µM*, PKM2 activator 4.7%, Tb PFK KinaseGlo 12.5% and Tb PFK inh-2 -11.0%.
Screening O=[N+]([O-])c1cccc(CCl)c1 returned TCR activator -0.1%, AT treatment 0.6%, IL-2 act -0.1 and Tb PFK inh-1 0.0%.
Screening COc1ccc2ccccc2c1CNCCc1ccccc1 returned TCR activator 0.1%, AT treatment 5.4%, IL-2 act -0.4, a7 integrin act -31.7%, Tb PFK inh-1 -2.8% and PKM2 activator 8.8%.
